CHO-K1 Ca ag: M1 agonist counterscreen hit in parental CHO-K1 cells. Fluo-8 calcium fluorescence; scaled to maximal ATP response, vehicle zero. actives 0.48% (n = 360,000). activation, % at 3 µM. AID 602248; in the data active means activation above about 15%;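 further: untransfected CHO-K1 host cells lacking M1 receptor as counterscreen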
CHRM4 agonist: agonists of human muscarinic M4 receptor (CHRM4); CHO-K1 hM4/Gqi5, Fluo-8 calcium fluorescence; vehicle 0%, full acetylcholine response 100%; activation, % at 3 µM; actives 0.14% (n = 360,000);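 active means activation above the run mean over all test wells plus 3 SD, cut at about 32% in these data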;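 further: peak over basal fluorescence ratio per well then scaled between controls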
Target sequence (P08173 whole entry, looked up): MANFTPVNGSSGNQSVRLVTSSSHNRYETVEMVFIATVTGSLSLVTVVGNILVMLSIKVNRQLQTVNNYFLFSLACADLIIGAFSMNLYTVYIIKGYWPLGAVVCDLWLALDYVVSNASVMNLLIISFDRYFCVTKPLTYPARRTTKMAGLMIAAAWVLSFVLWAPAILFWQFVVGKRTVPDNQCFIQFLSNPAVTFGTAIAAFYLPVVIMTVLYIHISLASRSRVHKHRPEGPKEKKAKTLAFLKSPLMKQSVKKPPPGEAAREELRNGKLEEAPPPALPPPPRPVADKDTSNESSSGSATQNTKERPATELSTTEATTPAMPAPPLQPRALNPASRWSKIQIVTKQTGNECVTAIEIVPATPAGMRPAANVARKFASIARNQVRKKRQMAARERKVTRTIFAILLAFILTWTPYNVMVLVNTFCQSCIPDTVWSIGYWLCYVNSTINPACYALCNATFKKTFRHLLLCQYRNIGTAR
CHRM4 antagonist: antagonists of human muscarinic M4 receptor (CHRM4) | actives 0.73% (n = 360,000) | inhibition, % at 3 µM | P08173 | AID 624125 | CHO-hM4 cells, ACh EC80, Fluo-8 calcium fluorescence;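 active means inhibition above its plate's cutoff, the mean inhibition of sample wells plus 3 SD, cut at about 27% in these data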
CHRM4 PAM: potentiates acetylcholine response at human M4 receptor; P08173; CHO-K1 hM4/Gqi5, Fluo-8 calcium fluorescence, ACh EC20; 0% = ACh EC20, 100% = maximal ACh; activation, % at 3 µM; actives 0.4% (n = 360,000);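 active means activation above its plate's cutoff, the mean activation of sample wells plus 3 SD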
M1 PAM parental: nonselective activator or artifact in parental CHO-K1 calcium assay | ATP EC20, Fluo-8 calcium fluorescence; 0% at ATP EC20, 100% at ATP max | activation, % at 3 µM | actives 0.02% (n = 360,000);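 active means activation above the run cutoff, the mean activation of all test compounds plus 3 SD, cut at about 40% in these data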;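 further: peak over basal fluorescence ratio in a 140 s read after ATP addition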
CHO-K1 Ca antag: counter-screen for M1 antagonists: effect in parental CHO-K1 cells; actives 0.6% (n = 360,000); ATP-induced calcium, Fluo-8 fluorescence; inhibition, % at 3 µM; AID 602250;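 active means inhibition above a per-plate cutoff, the plate's mean sample inhibition plus 3 SD, cut at about 24% in these data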
A number is an active result. This is a sample that favours compounds with a hit; in the whole collection about 2% have one here.

How did CCN(CC)C(=O)N1CCC(NC(=O)Cc2ccccc2)CC1 do in these assays?
CHO-K1 Ca ag: inactive; CHRM4 agonist: inactive; CHRM4 antagonist: inactive; CHRM4 PAM: inactive; M1 PAM parental: inactive; CHO-K1 Ca antag: 26.3

Results for COc1ccc(CNS(=O)(=O)NCc2ccc(C)cc2)cc1OC ?
CHO-K1 Ca ag: 19.3; CHRM4 agonist: inactive; CHRM4 antagonist: inactive; CHRM4 PAM: inactive; M1 PAM parental: inactive; CHO-K1 Ca antag: inactive

How did Cc1cscc1NC(=O)/C=C/C(=O)O do in these assays?
CHO-K1 Ca ag: inactive; CHRM4 agonist: inactive; CHRM4 antagonist: inactive; CHRM4 PAM: inactive; M1 PAM parental: inactive; CHO-K1 Ca antag: inactive

Results for CCOc1ccc2nc(N(CCN(CC)CC)C(=O)c3ccc([N+](=O)[O-])cc3)sc2c1 ?
CHO-K1 Ca ag: inactive; CHRM4 agonist: inactive; CHRM4 antagonist: inactive; CHRM4 PAM: inactive; M1 PAM parental: inactive; CHO-K1 Ca antag: inactive

How did Cc1cc(OCC(=O)Nc2ccc(S(=O)(=O)N3CCN(C)CC3)cc2)ccc1Br do in these assays?
CHO-K1 Ca ag: 18; CHRM4 agonist: inactive; CHRM4 antagonist: inactive; CHRM4 PAM: inactive; M1 PAM parental: inactive; CHO-K1 Ca antag: inactive

Results for CC1=C/C(=N\OS(=O)(=O)c2ccccc2)C(C(C)C)=CC1=O ?
CHO-K1 Ca ag: inactive; CHRM4 agonist: inactive; CHRM4 antagonist: inactive; CHRM4 PAM: inactive; M1 PAM parental: inactive; CHO-K1 Ca antag: inactive

Results for CC(=O)N1CCN(CC(=O)Nc2cccc(S(=O)(=O)N3CCCCC3)c2)CC1 ?
CHO-K1 Ca ag: inactive; CHRM4 agonist: inactive; CHRM4 antagonist: inactive; CHRM4 PAM: inactive; M1 PAM parental: inactive; CHO-K1 Ca antag: inactive

Results for Cc1ccc(NS(=O)(=O)c2cc(Br)cnc2N)cc1C ?
CHO-K1 Ca ag: inactive; CHRM4 agonist: inactive; CHRM4 antagonist: 97.4; CHRM4 PAM: inactive; M1 PAM parental: inactive; CHO-K1 Ca antag: inactive

Results for CCOC(=O)Nc1ccc2c(C)cc(=O)oc2c1 ?
CHO-K1 Ca ag: inactive; CHRM4 agonist: inactive; CHRM4 antagonist: inactive; CHRM4 PAM: inactive; M1 PAM parental: inactive; CHO-K1 Ca antag: inactive

Results for O=C1CN=C(Nc2ccccc2Cl)N1c1ccccc1 ?
CHO-K1 Ca ag: inactive; CHRM4 agonist: inactive; CHRM4 antagonist: inactive; CHRM4 PAM: inactive; M1 PAM parental: inactive; CHO-K1 Ca antag: inactive

Results for COc1ccc(NC(=O)C2CCN(S(=O)(=O)c3ccc(OC)c(OC)c3)CC2)c(OC)c1 ?
CHO-K1 Ca ag: inactive; CHRM4 agonist: inactive; CHRM4 antagonist: inactive; CHRM4 PAM: inactive; M1 PAM parental: inactive; CHO-K1 Ca antag: 26

What do the screens show for `COc1ccc(-c2csc(N(CCCN(C)C)C(=O)c3cc(OC)c(OC)c(OC)c3)n2)cc1`?
CHO-K1 Ca ag: inactive; CHRM4 agonist: inactive; CHRM4 antagonist: inactive; CHRM4 PAM: inactive; M1 PAM parental: inactive; CHO-K1 Ca antag: inactive

What do the screens show for `CCCCOC(=O)Nc1ccc(C(=O)OCCC)cc1`?
CHO-K1 Ca ag: inactive; CHRM4 agonist: inactive; CHRM4 antagonist: inactive; CHRM4 PAM: inactive; M1 PAM parental: inactive; CHO-K1 Ca antag: 23.8

What do the screens show for `COc1cccc(C(=O)C2CCCN(Cc3cn(CC(N)=O)c4ccccc34)C2)c1` (centres undefined)?
CHO-K1 Ca ag: inactive; CHRM4 agonist: inactive; CHRM4 antagonist: inactive; CHRM4 PAM: inactive; M1 PAM parental: inactive; CHO-K1 Ca antag: 32

How did CCCCCNCC(=O)Nc1cccc(C(=O)Nc2cccc(C(F)(F)F)c2)c1 do in these assays?
CHO-K1 Ca ag: 24; CHRM4 agonist: inactive; CHRM4 antagonist: inactive; CHRM4 PAM: inactive; M1 PAM parental: inactive; CHO-K1 Ca antag: inactive

How did CCc1nn(CC(=O)NC(C)CCc2ccccc2)c(=O)c2cc3cc(F)ccc3n12 (centres undefined) do in these assays?
CHO-K1 Ca ag: inactive; CHRM4 agonist: inactive; CHRM4 antagonist: inactive; CHRM4 PAM: inactive; M1 PAM parental: inactive; CHO-K1 Ca antag: inactive

What do the screens show for `COc1ccc(-c2cc(C(F)(F)F)nc(SCc3cccc(C(=O)O)c3)n2)cc1`?
CHO-K1 Ca ag: inactive; CHRM4 agonist: inactive; CHRM4 antagonist: inactive; CHRM4 PAM: inactive; M1 PAM parental: inactive; CHO-K1 Ca antag: inactive

How did Cc1ccc2c(c1)N(C(=O)CCC(=O)NC1CCCCCC1)CC(C)O2 (centres undefined) do in these assays?
CHO-K1 Ca ag: inactive; CHRM4 agonist: inactive; CHRM4 antagonist: inactive; CHRM4 PAM: inactive; M1 PAM parental: inactive; CHO-K1 Ca antag: inactive

How did CC1=C/C(=N\OS(=O)(=O)c2ccccc2)C(C)=CC1=O do in these assays?
CHO-K1 Ca ag: inactive; CHRM4 agonist: inactive; CHRM4 antagonist: 70; CHRM4 PAM: inactive; M1 PAM parental: inactive; CHO-K1 Ca antag: 37

What do the screens show for `CC(C)OC(=O)c1cc(C(=O)c2cc(F)ccc2O)coc1=N`?
CHO-K1 Ca ag: inactive; CHRM4 agonist: inactive; CHRM4 antagonist: inactive; CHRM4 PAM: inactive; M1 PAM parental: inactive; CHO-K1 Ca antag: inactive

What do the screens show for `COc1ccc(NC(=O)Nc2cccc(C(F)(F)F)c2)cn1`?
CHO-K1 Ca ag: inactive; CHRM4 agonist: inactive; CHRM4 antagonist: inactive; CHRM4 PAM: inactive; M1 PAM parental: inactive; CHO-K1 Ca antag: 26

What do the screens show for `O=C(c1ccc(CS(=O)Cc2ccc(Cl)cc2)o1)N1CCN(C2CCCCC2)CC1` (centres undefined)?
CHO-K1 Ca ag: inactive; CHRM4 agonist: inactive; CHRM4 antagonist: inactive; CHRM4 PAM: inactive; M1 PAM parental: inactive; CHO-K1 Ca antag: inactive

What do the screens show for `O=C(NC(c1ccc(Cl)cc1)c1cnccn1)C1CCN(CCCc2ccccc2)CC1` (centres undefined)?
CHO-K1 Ca ag: inactive; CHRM4 agonist: inactive; CHRM4 antagonist: inactive; CHRM4 PAM: inactive; M1 PAM parental: inactive; CHO-K1 Ca antag: inactive

How did CC(=O)N1CCN(S(=O)(=O)c2ccc(S(=O)(=O)NC3CCCCC3)cc2)CC1 do in these assays?
CHO-K1 Ca ag: inactive; CHRM4 agonist: inactive; CHRM4 antagonist: inactive; CHRM4 PAM: inactive; M1 PAM parental: inactive; CHO-K1 Ca antag: inactive

Results for CCC(=O)Nc1ccc(-c2cc3ccccc3oc2=O)cc1 ?
CHO-K1 Ca ag: inactive; CHRM4 agonist: inactive; CHRM4 antagonist: inactive; CHRM4 PAM: inactive; M1 PAM parental: inactive; CHO-K1 Ca antag: 24.8

Results for CC(O)[C@@H](NC(=O)C1CCC(CNC(=O)[C@H](Cc2ccccc2)NC(=O)OC(C)(C)C)CC1)C(=O)O (some centres undefined) ?
CHO-K1 Ca ag: inactive; CHRM4 agonist: inactive; CHRM4 antagonist: inactive; CHRM4 PAM: 16.3; M1 PAM parental: inactive; CHO-K1 Ca antag: inactive

What do the screens show for `O=C1NC(c2ccncc2)C(C(=O)c2cccs2)C(O)(C(F)(F)F)N1` (centres undefined)?
CHO-K1 Ca ag: inactive; CHRM4 agonist: inactive; CHRM4 antagonist: 29.6; CHRM4 PAM: inactive; M1 PAM parental: inactive; CHO-K1 Ca antag: inactive

What do the screens show for `COc1ccc(C2=Nn3c(nnc3-c3ccc(OC)cc3)SC2)cc1`?
CHO-K1 Ca ag: inactive; CHRM4 agonist: inactive; CHRM4 antagonist: 28; CHRM4 PAM: inactive; M1 PAM parental: inactive; CHO-K1 Ca antag: inactive

Results for COc1cc(Cl)ccc1OCc1cc(C(=O)N2C[C@]3(C)C[C@H]2CC(C)(C)C3)no1 ?
CHO-K1 Ca ag: inactive; CHRM4 agonist: inactive; CHRM4 antagonist: inactive; CHRM4 PAM: inactive; M1 PAM parental: inactive; CHO-K1 Ca antag: inactive
